Experimental findings from PubChem BioAssay (NCATS) are described below.

The assay can be described thus: qHTS profiling of the MIPE4 collection as inhibitors of Plasmodium falciparum (HB3) proliferation (AID 743347).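 Further: plate controls were DMSO vehicle wells for no effect and artemisinin wells for full effect.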 Particulars: P. falciparum HB3 in erythrocytes, SYBR Green DNA, 72 h; at 28.5 µM (top of the series) unless noted. From the text: Plasmodium falciparum is a virulent malarial parasite that kills 1-2 million people worldwide each year. Transmitted by mosquitoes, the sporozoite form of the parasite enters the blood stream to infect hepatocytes, where they become merozoites that infect red blood cells (erythrocytes). Within erythrocytes, merozoites begin a […] cycle of growth and division, after which the parasite is released to infect new red blood cells. Gametocytes, which form within erythrocytes as well, circulate in the bloodstream and are ingested by the mosquito, thereby completing the life cycle. To profile malarial isolates for differential chemical responses and to identify inhibitors of malarial growth, an assay that measures P. falciparum growth and replication within erythrocytes was employed. This assay uses a DNA binding fluorescent dye (SYBR Green) to detect parasite DNA following cell lysis. Because mature erythrocytes lack DNA, only Plasmodium-derived DNA is detected.
The SYBR Green viability assay was adapted from a method described previously (Plouffe et al., 2008). For screening 3 ul culture medium was dispensed into 1536 well black clear bottom plates (Aurora Biotechnologies) using a Multidrop Combi (Thermo Fisher Scientific Inc.), 23 nL compounds in DMSO were added by a pin tool (Kalypsys), and 5 ul of erythrocytes infected with P. falciparum (0.3% parasitemia, 2.5% hematocrit final concentration) were added. The plates were incubated at 37 C in a humidified incubator in 5% CO2 for 72 h, and 2 ul lysis buffer (20 mM Tris HCl, 10 mM EDTA, 0.16% saponin, 1.6% triton X, 10X SYBR Green I supplied as 10,000X […] by Invitrogen) was added to each well. The plates were mixed for 25 sec with gentle shaking and incubated overnight at room temperature in the dark. The following morning, fluorescence intensity at 485(14) nm excitation and 535(25) nm emission wavelengths was measured on an EnVision (Perkin Elmer) plate reader. Plate reads were normalized relative to the control inhibitor (0.29 uM artemisinin) and vehicle (DMSO) wells present on each plate and then corrected by an algorithm using vehicle-only control plates at the beginning and end of the compound plate stack.
In the case of `CCc1ccc(C=C2SC(=S)NC2=O)cc1`, the growth, % of control came out at 87.9%.
To `Clc1ccc(COC(Cn2ccnc2)c2ccc(Cl)cc2Cl)cc1` (stereo not given) belongs 3.47%; to `CC=CC(=O)N(CC)c1ccccc1C`, 99.4%.
To `Oc1ccc(C2=Cc3ccc(O)cc3OC2)cc1` belongs 24.6%; to `CS(=O)(=O)N(Cc1ccco1)CC(O)Cn1c2ccccc2c2ccccc21` (stereo not given), 16.4%.
In turn, `Nc1ncnc2c1ncn2[C@@H]1O[C@H](CO)C[C@@H]1O` came in with a growth, % of control of 79%.
The result for `O=c1c(-c2ccc(O)cc2)coc2cc(O)ccc12` reads 89.3%; that for `COc1ccc2c3c1OC1C[C@@H](O)C=C[C@@]31CCN(C)C2` (stereo not given in full), 69.6%; that for `CC=CC[C@@H](C)C(=O)[C@H]1C(=O)N[C@@H](C(C)C)C(=O)N(C)CC(=O)N(C)[C@@H](CC(C)C)C(=O)N[C@@H](C(C)C)C(=O)N(C)[C@@H](CC(C)C)C(=O)N[C@@H](C)C(=O)N[C@H](C)C(=O)N(C)[C@@H](CC(C)C)C(=O)N(C)[C@@H](CC(C)C)C(=O)N(C)[C@@H](C(C)C)C(=O)N1C`, 103%.
As to `O=C1c2c(O)cc(O)cc2O[C@H](c2cc(O)c(O)c(O)c2)[C@H]1O`, the growth, % of control was determined as 102%.
The molecule `COc1ccc2cc(-c3nc(-c4ccc(S(C)=O)cc4)[nH]c3-c3ccncc3)ccc2c1` (stereo not given) yielded a growth, % of control of 3.67%.
The molecule `O=c1[nH]cnc2c1ncn2[C@H]1CC[C@@H](CO)O1` displayed a growth, % of control of 659%.
The result for `O=C(O)c1ccc(-c2c[nH]c3ncc(-c4ccccc4)cc23)cc1C1CCCC1` reads 3.77%; that for `COc1ccc(C2CC(c3ccccc3)=NN2c2ccc(S(N)(=O)=O)cc2)cc1` (stereo not given), 66%.
With `NS(=O)(=O)c1ccc(NC2=CC(=O)c3ccccc3C2=O)cc1`, the growth, % of control was 3.54%.
As for `CC(C)(C)NC(=O)Nc1cccc(Nc2ncc(F)c(NC(C)(C)CO)n2)c1`, the growth, % of control is 3.88%.
The result for `Oc1ccc(C2CCN(c3ccnc4ccccc34)CC2)cc1O` reads 3.95%; that for `CN[C@@H](C)C(=O)N[C@H]1CN(C(=O)CC(C)C)CC[C@H]2CC[C@@H](C(=O)NC(c3ccccc3)c3ccccc3)N2C1=O`, 72.2%.
Consider `CN(C)C1CCN(C(=O)c2ccc(NC(=O)Nc3nc(N4CCOCC4)nc(N4CCOCC4)n3)cc2)CC1`, for which the growth, % of control stood at 4.82%.
The result for `CC(C)(C)C(=O)Oc1ccc2c(c1)nc(NC(=O)c1cccc([N+](=O)[O-])c1)n2CCCO` reads 10.6%; that for `COc1cc(Nc2ncc(F)c(Nc3ccc4c(n3)NC(=O)C(C)(C)O4)n2)cc(OC)c1OC`, 2.09%.
To `Cc1cc(OCCCc2c(C(=O)O)n(Cc3cccnc3)c3c(-c4c(COc5ccc(N6CCN([S+](C)(=O)[O-])CC6)cc5)nn(C)c4C)cccc23)cc(C)c1Cl` belongs 5.16%; to `CC(C)n1nc(-c2ccc3oc(N)nc3c2)c2c(N)ncnc21`, 4.46%.
With `COc1cc(N2CCC(N3CCN(C)CC3)CC2)ccc1Nc1ncc(Cl)c(Nc2ccccc2S(=O)(=O)C(C)C)n1`, the growth, % of control came out at 7.64%.
On to `CC(C)(C)COc1ccc(-n2cc(C(=O)O)cn2)cc1C#N`, for which the growth, % of control came out at 67.6%.
To `NC(=O)c1ccc2nc(-c3ccc(Oc4ccc(Cl)cc4)cc3)[nH]c2c1` belongs 83.4%; to `CC1(C)Cc2c(sc(NC(=S)NC(=O)c3ccccc3)c2C(=O)O)CO1`, 103%.
To `O=C(Nc1c(Cl)cncc1Cl)c1ccc(OC(F)F)c(OCC2CC2)c1` belongs 100%.
To `CN(C)Cc1cccc(N=C(c2ccccc2)c2c(O)[nH]c3cc(C(=O)N(C)C)ccc23)c1` belongs 36.3%; to `O=c1cc(-c2cccc3c2Sc2ccccc2S3)oc(N2CCOCC2)c1`, 39.5%; to `CC(=O)Oc1cc2c(s1)CCN(C(C(=O)C1CC1)c1ccccc1F)C2` (stereo not given), 57.5%.
For `CCOc1ccc(Nc2nc(-c3c(C)nc4ccccn34)cs2)cc1`, the growth, % of control worked out at 4.43%.
As to `c1ccc2c(Cc3c[nH]c4ccccc34)c[nH]c2c1`, the growth, % of control stood at 23.8%.
To `CC(=O)N(C)C1(c2ccccc2)CCN(CCC[C@]2(c3ccc(Cl)c(Cl)c3)CCCN(C(=O)c3ccccc3)C2)CC1` belongs 7.98%; to `Cc1[nH]c(C=C2C(=O)Nc3ccc(S(=O)(=O)Cc4c(Cl)cccc4Cl)cc32)c(C)c1C(=O)N1CCC[C@H]1CN1CCCC1`, 5.52%; to `Cc1ccc(Nc2cc(-c3cccc(N4C(=O)c5ccccc5C4=O)c3)ncn2)cc1NS(C)(=O)=O`, 97.4%.
`CO[C@H]1C[C@@H]2CC[C@@H](C)[C@@](O)(O2)C(=O)C(=O)N2CCCC[C@@H]2C(=O)O[C@H]([C@H](C)C[C@@H]2CC[C@H](OCCO)[C@H](OC)C2)CC(=O)[C@H](C)C=C(C)[C@@H](O)[C@@H](OC)C(=O)[C@H](C)C[C@H](C)C=CC=CC=C1C` displayed a growth, % of control of 3.94%.
Molecule `CCCCCCCCCCCC1=C(O)C(=O)C=C(O)C1=O` had a growth, % of control of 27.2%.
To `CCC(=O)O[C@]1(C(=O)CO)CC[C@H]2[C@@H]3CCC4=CC(=O)CC[C@]4(C)[C@@H]3CC[C@@]21C` belongs 31%.
The result for `CC=CCC(C)C(O)C1C(=O)NC(CC)C(=O)N(C)CC(=O)N(C)C(CC(C)C)C(=O)NC(C(C)C)C(=O)N(C)C(CC(C)C)C(=O)NC(C)C(=O)NC(C)C(=O)N(C)C(CC(C)C)C(=O)N(C)C(CC(C)C)C(=O)N(C)C(C(C)C)C(=O)N1C` (stereo not given) reads 4.04%.
